From ChEMBL document CHEMBL3988442, “University of Dundee, Small-Polar-MMV Screening Library” (2021) come the findings set out here.

Assay [1] addresses T1, Aspartate--tRNA(Asp/Asn) ligase (Mycobacterium tuberculosis (strain ATCC 25618 / H37Rv)) (UniProt P9WFW3).
T1 sequence (whole entry): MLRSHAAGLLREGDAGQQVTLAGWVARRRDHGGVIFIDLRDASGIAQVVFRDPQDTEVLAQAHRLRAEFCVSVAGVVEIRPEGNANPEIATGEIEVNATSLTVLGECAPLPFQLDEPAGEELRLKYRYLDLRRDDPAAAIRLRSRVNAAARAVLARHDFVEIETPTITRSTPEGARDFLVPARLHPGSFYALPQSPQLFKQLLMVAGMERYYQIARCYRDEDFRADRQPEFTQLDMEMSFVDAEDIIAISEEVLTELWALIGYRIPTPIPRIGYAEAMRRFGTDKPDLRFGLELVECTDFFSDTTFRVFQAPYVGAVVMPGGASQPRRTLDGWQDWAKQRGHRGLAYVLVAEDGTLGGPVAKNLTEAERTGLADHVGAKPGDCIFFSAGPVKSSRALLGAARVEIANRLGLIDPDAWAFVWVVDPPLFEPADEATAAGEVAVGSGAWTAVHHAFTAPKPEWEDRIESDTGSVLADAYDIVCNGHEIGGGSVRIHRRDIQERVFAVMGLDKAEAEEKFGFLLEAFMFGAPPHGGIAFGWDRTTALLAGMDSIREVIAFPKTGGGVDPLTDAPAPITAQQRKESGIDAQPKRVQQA
The experiment in a line: Assay for Asp RNA synthetase-1 from Mycobacterium tuberculosis. The format is functional. The arrangement: scale not given: direction of the effect not stated beside the values. The settings on record: 30 µM.

Assay [2] concerns the target Shiga toxin 2 (Escherichia coli O157:H7) (UniProt P09385+P09386). Description: E. coli 0.157:H7 Shiga Toxin SOP - stx2 screening assay. Set-up: scale not given: direction of the effect not stated beside the values. The format is functional. The settings on record: 30 µM.

On to `Cn1nc(C2CCN(C(=O)Cc3cccc(F)c3)CC2)c2cccnc21`, for which the results for the Percent Effect in assay [1] and in assay [2] were -2.81% and -7.51%, respectively.
Taken in the same sequence, the figures for `CC(C)c1nnc2n1CC(CNCc1ccncc1)CC2` (stereo not given) were -2.34% and -14.7%.
The matching figures for `Cc1cnc(N2CCC3(CCCN(c4ccc(C)nn4)C3)C2)nc1` (stereo not given): -0.547% and -25.4%.
Taken in the same sequence, the figures for `Cc1ncsc1CN1CC[C@H]2C(=O)N(c3ccccc3)CCO[C@H]2C1` were -1.84% and 3.87%.
In the case of `CC(C)CNC(=O)[C@H]1CCS(=O)(=O)[C@@H]2CN(Cc3cccc(Cl)c3)C[C@H]12`, the Percent Effect in assay [1] was -3.06%; in assay [2] it was -29.7%.
The matching figures for `Cc1csc(Nc2cc(C3CCCCN3C)nc(C)n2)n1` (stereo not given): -2.66% and -11.8%.
The matching figures for `O=C(NCCc1cccs1)[C@H]1CO[C@H]2CCNC[C@H]2C1`: 2.09% and 2.12%.
For `Cc1noc2ncc(C(=O)N3CCCC3c3ccncc3)cc12` (stereo not given), the Percent Effect in assay [1] is -7.22%; in assay [2], -37.9%.
For `O=C1CC2(CCN(Cc3ccoc3)C2)CN1c1ccc2c(c1)OCO2` (stereo not given), the Percent Effect is 5.29% in assay [1] and -93.1% in assay [2].
Taken in the same sequence, the figures for `Cc1cc(C)cc(OCC(=O)NC2CCN(S(C)(=O)=O)CC2)c1` were 0.903% and -16.4%.
With `CCC(CC)C(CNC(=O)Nc1ccc(C)cc1)N1CCOCC1` (stereo not given), the values for the Percent Effect in assay [1] and in assay [2] were -1.91% and -3.64%, respectively.
Taken in the same sequence, the figures for `COCCCN1CCC(NC(=O)C(C)C)CC1` were -2.37% and -36.2%.
As for `CC(NC(=O)N1CCN(c2ccccc2)CC1)c1nncn1C` (stereo not given), the Percent Effect was 1.07% in assay [1] and -28.9% in assay [2].
The matching figures for `CNc1nc(CNC(=O)Nc2cccc(F)c2C)cs1`: -2.59% and 17.1%.
Taken in the same sequence, the figures for `N#Cc1ncn(CCC(=O)Nc2ccc(Cl)cc2F)n1` were 10.4% and -41%.
The matching figures for `Cn1cnc(-c2cc(C(=O)N3CCOCC3)c3ccccn23)c1`: 1.18% and -6.75%.
For the compound `O=C(Cc1ccccc1F)N1CCN(C(=O)c2ccoc2)CC1`, the results for the Percent Effect in assay [1] and in assay [2] were 5.87% and -6.64%, respectively.
The matching figures for `COc1ccccc1CNC(=O)N1CCCC(NS(C)(=O)=O)C1` (stereo not given): 1.76% and 23.8%.
On to `CC(Cn1ccnc1)NC(=O)C1(c2ccc(F)cc2)CC1` (stereo not given), for which the Percent Effect in assay [1] is -1.46%; in assay [2], 2.06%.
Turning to `O=C(c1cscn1)N1C[C@H]2CCCC(OCc3cccnc3)[C@H]2C1` (stereo not given in full), the values for the Percent Effect in assay [1] and in assay [2] were 6.49% and -13.5%, respectively.
The matching figures for `Cc1ccc(CN2CCCn3nnc(COCC4CC4)c3C2)s1`: -4.16% and 0.0593%.
Taken in the same sequence, the figures for `Cc1cccc(CN2CCc3c(nc(N4CCCCC4C)[nH]c3=O)C2)n1` (stereo not given) were -1.15% and 21.7%.
As for `CCn1nc2c(cc1=O)CN(Cc1nc(CCOC)no1)CC2`, the Percent Effect in assay [1] was 2.21%; in assay [2], -7.6%.
The matching figures for `CN(C)CC(=O)N1C[C@@H]2CC[C@H](Oc3ccccc3Cl)[C@@H]2C1`: 1.77% and 12.4%.
Turning to `Cc1ccsc1C(=O)N1Cc2ccccc2C2(CCN(C)CC2)C1`, the Percent Effect in assay [1] was 5.26%; in assay [2], 5.47%.
The matching figures for `O=C(NCc1cccc(F)c1)N1CCC2(CC(=O)N(c3ccsc3)C2)C1` (stereo not given): -4.15% and -7.69%.
Taken in the same sequence, the figures for `Cc1ccc(F)c(OC2(C(=O)O)CCN(C(=O)N3CCCC3)CC2)c1` were -1.17% and -2.51%.
Taken in the same sequence, the figures for `Cn1ccc(CN2CCC(NC(=O)NC3CCCCC3)CC2)cc1=O` were -0.833% and -11.2%.
Take `CCn1nc(C)c2ccn(CC(=O)NC3CCCC3)c(=O)c21`: the values for the Percent Effect in assay [1] and in assay [2] were 4.68% and 12.1%, respectively.
Consider `CC(C)NC(=O)N1CCC(n2ccc(C(F)(F)F)n2)CC1`, for which the Percent Effect in assay [1] was -2.88%; in assay [2], -0.886%.
Taken in the same sequence, the figures for `Cc1cc(C)n(CC2CCCN2C(=O)c2c[nH]c3ncccc23)n1` (stereo not given) were -1.92% and 26.8%.
For the compound `Cn1cc(NC(=O)Cn2c(CS(C)(=O)=O)nc3ccccc32)cn1`, the Percent Effect in assay [1] is -0.299%; in assay [2], 1.48%.
Taken in the same sequence, the figures for `O=C(Nc1ccccc1)C1=CC2(CCNCC2)c2ccccc21` were 1.3% and -14.6%.
Taken in the same sequence, the figures for `Cc1cnc(N2CCC3(CCN(CC4CC4)C3=O)CC2)nc1` were -3.05% and -8.57%.
Taken in the same sequence, the figures for `O=C(COCc1nc(-c2ccncc2)no1)N1CCCC1` were 15.3% and -21.3%.
Turning to `O=C(Cc1cccc(F)c1)NCCNCc1ccco1`, the Percent Effect is 0.577% in assay [1] and 3.74% in assay [2].
Taken in the same sequence, the figures for `Cc1[nH]ccc1C(=O)N1CCCC(c2nccn2Cc2cscn2)C1` (stereo not given) were -2.28% and 4.58%.
The matching figures for `Cc1cnn(CC2CN(CCS(=O)(=O)c3ccccc3)CCO2)c1` (stereo not given): -0.24% and 0.99%.
Taken in the same sequence, the figures for `CN(C)c1ccc(C(=O)N2CCN(Cc3cscn3)CC2)cc1F` were 5.95% and -20.8%.
Take `CC(=O)NCCC1CCCCN1S(=O)(=O)c1cccc(C#N)c1` (stereo not given): the Percent Effect in assay [1] is -1.28%; in assay [2], -30%.
Taken in the same sequence, the figures for `COc1cc(N2CC[C@H](O)[C@@H]2Cc2cnn(C)c2)ncn1` were -4.05% and -1.67%.
Taken in the same sequence, the figures for `CCn1c(C2CCCN(Cc3nccn3CCOC)C2)nn(C)c1=O` (stereo not given) were 4.25% and 5.34%.
Taken in the same sequence, the figures for `CC1c2ncc(Cn3cncn3)n2CCN1C(=O)C1CCOCC1` (stereo not given) were 3.23% and -10.6%.
As to `O=C1CC(c2ccc(C(=O)O)cc2)c2ncn(-c3cccc(F)c3)c2N1` (stereo not given), the Percent Effect was 7.81% in assay [1] and -17.3% in assay [2].
Taken in the same sequence, the figures for `Cc1nccc(-c2cccc(NCC(=O)N3CCNC3=O)c2)n1` were 2.42% and 8.66%.
Taken in the same sequence, the figures for `CCOCC(=O)NC1(c2cccc(Br)c2)CC1` were 1.26% and -5.68%.
For the compound `Cc1cnn(CC2CCCCN2C(=O)c2cc(Cl)c[nH]2)c1` (stereo not given), the Percent Effect in assay [1] was 1.83%; in assay [2] it was -31.9%.
Taken in the same sequence, the figures for `CC(=O)N1CCC2(CCN(C(=O)c3ccc(C)c(C(F)(F)F)c3)CC2)C1` were 17.3% and -10.7%.
The matching figures for `COc1ccc(NCc2nc(=O)n(CCC(C)C)[nH]2)cc1`: -2.01% and 5.42%.
Taken in the same sequence, the figures for `O=c1cc2c(nn1CN1CCN(c3cccc(Cl)c3)CC1)CCC2` were -1.19% and -4.9%.
